Experimental data from PubChem BioAssay (EPA / NIEHS).
The source made the active and inactive calls. Rule for the calls: active = hit-call score of the fitted dose curve at least 0.9, where 1 is the maximum; inactive = score below 0.9.

Assay: BSK_LPS_SRB: Viability Assessment in the BioMAP Diversity Plus: LPS Assay (AID 2283079);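 note: measured one day after compound addition; fitted in both directions against DMSO so loss or gain of signal counts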
Settings: primary human HUVEC with PBMC
Experimental: BSK_LPS is a cell-based, multiplexed-readout assay that uses umbilical vein endothelium and peripheral blood mononuclear cells, a human vascular primary cell co-culture, with measurements taken at 24 hours after chemical dosing in a 96-well plate.BSK_LPS_SRB is an assay component measured in the BSK_LPS assay. It measures 0.1% sulforhodamine related to cell death using Sulforhodamine staining technology.Data from the assay component BSK_LPS_SRB was analyzed into 1 assay endpoint. This assay endpoint, BSK_LPS_SRB, was analyzed with bidirectional fitting relative to DMSO as the negative control and baseline of activity. Using a type of viability reporter, gain or loss-of-signal activity can be used to understand changes in the signaling. Furthermore, this assay endpoint can be referred to as a primary readout, because this assay has produced multiple assay endpoints where this one serves a signaling function. To generalize the intended target to other relatable targets, this assay endpoint is annotated to the cell morphology intended target family, where the subfamily is cell conformation.
The levels of cell surface (or secreted, indicated by the prefix "s") biomarker endpoints were measured by ELISA. Overt cytotoxicity to cells in confluent adherent cultures (all systems other than the BT system) was assessed by measuring total protein levels using sulforhodamine B (SRB) staining in parallel cultures at the time of biomarker measurements, indicated as SRB endpoints. For proliferation assays for adherent cell types, individual cell types are cultured at sub-confluence and relative cell numbers quantified by SRB staining at time points optimized for each system (48 h: 3C and CASM3C systems; 72 h: BT and HDF3CGF systems; 96 h: SAg system). SRB was performed by staining cells with 0.1% SRB after fixation with 10% TCA and reading wells at 560 nm.Viability and proliferation of PBMC (T cells) was quantified by Alamar Blue reduction for the SAg and BT systems. For PBMC viability (referred to as PBMC Cytotoxicity within the assay endpoint names), cells were plated (75,000/well in a 96-well plate) and then chemical samples added for 1 h before addition of activators, SEB and TSST-1 (20 ng/mL final concentration each). Cells were incubated for 90 h. Then, Alamar Blue (20 uL/well) (Invitrogen, Cat DAL1100) was added for 6 h, and the plates were read with a fluorescence microplate reader at 546/580 nm (excitation/emission). For PBMC proliferation, cells were plated and activated as above but incubated for only 16 h prior to addition of Alamar Blue. Plates were read after 6 h.

| Structure (SMILES) | outcome | AC50 |
| --- | --- | --- |
| Cc1nc(-c2ccc3c(c2)CCN(CCC2CCC(NC(=O)/C=C/c4ccc(F)cc4)CC2)CC3)no1 (stereo not given) | inactive | – |
| CCCCC(CC)COC(=O)CC(C(=O)OCC(CC)CCCC)S(=O)(=O)O (stereo not given) | – | 30.7 µM (active) |
| COc1cc(C=O)ccc1O | inactive | – |
| COc1ccc2c(c1)c(CC(=O)O)c(C)n2C(=O)c1ccc(Cl)cc1 | inactive | – |
| Oc1ccc2c(c1)OC[C@@H](N1CCC(O)(c3ccc(F)cc3)CC1)[C@H]2O | inactive | – |
| CCCCCC(=O)O | inactive | – |
| CCCCCCCCCCCCCCCCCC(=O)O | – | 20 µM (active) |
| CCOC(=O)C(C)(C)Oc1ccc(Cl)cc1 | inactive | – |
| C[Si]1(C)O[Si](C)(C)O[Si](C)(C)O[Si](C)(C)O1 | inactive | – |
| C[C@]12C=CC(=O)C=C1CC[C@@H]1[C@@H]2C(=O)C[C@@]2(C)[C@H]1CC[C@]2(O)C(=O)CO | inactive | – |
| Nc1ccccc1N | inactive | – |
| CCNc1cccc(C)c1 | inactive | – |
| O=c1[nH]cc(F)c(=O)[nH]1 | inactive | – |
| CCCCc1ccc2c(n1)[C@@H](c1ccc(OC)cc1C[C@H](C)C(=O)O)[C@H](C(=O)O)[C@H]2c1ccc2c(c1)OCO2 | inactive | – |
| CCOc1ccc2c(c1)C(C)=CC(C)(C)N2 | inactive | – |
| c1cc(-c2ccncc2)ccn1 | inactive | – |
| CCCCCCOCCO | inactive | – |
| CC1=C(/C=C/C(C)=C/C=C/C(C)=C/CO)C(C)(C)CCC1 | inactive | – |
| Cc1nc(C)nc(N2C[C@@H](C)N(c3ccnc([C@@H](C)O)n3)[C@@H](C)C2)n1 | inactive | – |
| COc1ccc(C)cc1N | inactive | – |

| Structure (SMILES) | outcome | AC50 |
| --- | --- | --- |
| Cc1ccc(Cl)cc1 | inactive | – |
| NS(=O)(=O)c1cc2c(cc1Cl)NCNS2(=O)=O | inactive | – |
| C=CCc1ccc(O)c(OC)c1 | inactive | – |
| CCCCCCC(=O)OCC | inactive | – |
| CC(=O)Oc1ccccc1C(=O)O | inactive | – |
| CC1(C)CC(N=C=O)CC(C)(CN=C=O)C1 (stereo not given) | inactive | – |
| C1CCC(SSC2CCCCC2)CC1 | inactive | – |
| Nc1nc(N)c2nc(CNc3ccc(C(=O)N[C@@H](CCC(=O)O)C(=O)O)cc3)cnc2n1 | inactive | – |
| CN[C@H]1CC[C@@H](c2ccc(Cl)c(Cl)c2)c2ccc(S(N)(=O)=O)cc21 | – | 26.6 µM (active) |
| CNC(=O)[C@H]1O[C@@H](n2cnc3c(NCc4cc(Cl)ccc4OCc4cc(C)no4)ncnc32)[C@H](O)[C@@H]1N | inactive | – |
| O=C(N[C@@H](Cc1ccccc1)[C@@H](O)C(=O)N1C[C@@H](O)[C@@H](O)C1)c1cc2cc(Cl)ccc2[nH]1 | inactive | – |
| Cc1cccc(C)c1O | inactive | – |
| Nc1ccc2c(c1)C(=O)c1ccccc1C2=O | inactive | – |
| CCCCCCCCCCCCCO | inactive | – |
| NC(=O)Cn1c(=O)cc(CCN2CCN(c3nccc4sccc34)CC2)c2ccc(F)cc21 | inactive | – |
| O=C(O)CCCCC(=O)O | inactive | – |
| C=CCOC(=O)c1ccccc1C(=O)OCC=C | inactive | – |
| Cc1cc(NC(=O)C(=O)O)cc(C)c1Oc1ccc(O)c2c1CCC2 | inactive | – |
| CCCCOC(=O)CCCCCCCCC(=O)OCCCC | inactive | – |
| CC(=O)C(C)=CC1C(C)=CCCC1(C)C (stereo not given) | inactive | – |
